PubChem BioAssay (NCI)
About 83,000 compounds went through this panel and 20% of them were active in at least one assay; those are over-represented in the sample as a whole.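 How to read the values: 0–100, growth inhibition (40 = 60% inhibited); 0, no net growth; -100 to 0, cell death (-40 = 40% of starting cells died; -100 = all dead).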 A number with no mark means an inactive call. The source made the active and inactive calls. Rule for the calls: active = growth percent below 10; inactive = the rest.

What follows are compounds tested on HL-60(TB) leukemia (assay: NCI-60 one-dose screen, 48 h (100 = growth as untreated, 0 = no growth, -100 = all killed)). Conditions: 10 µM unless noted.

Row | SMILES | growth
1 | CCOC(=O)c1cnn(CC(O)c2ccc(F)cc2)c1NC(=O)Nc1ccccc1F (stereo unspecified) | 102%
2 | O=C(Nc1cccc(C2=NCCN2)c1)c1ccc(N=Nc2ccc(C(=O)Nc3cccc(C4=NCCN4)c3)cc2)cc1 | 42.5%
3 | Brc1ccc(SSc2ccc(Br)cc2)cc1 | 70.9%
4 | CCCCOc1c(N)cc(Cl)cc1C(=O)OCCN(CC)CC | 51%
5 | CC(C)(c1ccccc1)c1cc(O)c(C(C)(C)c2ccccc2)cc1O | -6.95% (active)
6 | O=C(Nc1nc2ccc(F)cc2s1)c1cccnc1Nc1ccc(Cl)cc1Cl | 26.5%
7 | CC/C(Cc1ccccc1)=C(\c1ccc(OCCN2CCCCCC2)cc1)c1ccc(OC(=O)NCc2ccccc2)cc1 | 37%
8 | O=C(NCc1cccnc1)c1cc(-c2csc3c(=O)cc(N4CCOCC4)oc23)cc2c1OCCO2 | -35.1% (active)
9 | Cc1c(Cl)c(C)c(Cc2c(C)c(Cl)c(C)c(Cl)c2O)c(O)c1Cl | 10.3%
10 | CC1CN(CCO)CC(C)O1 (stereo unspecified) | 102%
11 | C#CCOC(=O)C(N)CSSCC(N)C(=O)O (stereo unspecified) | 120%
12 | O=C(NC(Cc1ccc(O)cc1)C(=O)N=Nc1c(O)[nH]c2ccccc12)c1ccccc1 (stereo unspecified) | 101%
13 | Oc1ccccc1/C=N/c1ccccn1 | 102%
14 | O=c1c2ccccc2c(=O)c2c1sc1c(=O)c3ccc(O)cc3c(=O)c12 | -30.6% (active)
15 | CN(C)C(=O)c1ccc(SC(=S)NCc2ccccc2)cc1 | -32% [100 µM] (active)
16 | O=[N+]([O-])c1cccc(C(F)(F)F)c1 | 109%
